Data: PubChem BioAssay (NCATS)
Records with an inconclusive call do not appear. Unmarked numbers belong to inactive results. Calls of active or inactive are those of the source. Calls follow the shape of the dose curve; as a rule, active = well fitted inhibition curve with a large enough effect; inconclusive = small, poorly fitted or top-dose-only effect; inactive = flat fitted curve, though single readings scatter.

The compounds below were run on Zika virus NS2B-NS3 protease (assay: Primary screen GU AMC qHTS for Zika virus inhibitors (AID 1347154; also: nearly all actives have a fitted effect of over 70% in size;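 as to activity change, negative = inhibition: 0% = no-inhibitor control and -100% = no-enzyme control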)). Conditions: Zika NS2B-NS3 unlinked protease, AMC fluorogenic substrate; series mostly up to 54.1 µM; activity change, negative = inhibition: at the top concentration.
In short: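 Fluorogenic AMC-substrate cleavage by noncovalent NS2B-NS3 protease complex (25 nM, pH 8.0 Tris buffer with Tween 20) followed for 15 minutes at room temperature (~20% conversion). Percent inhibition from ex340/em450 signal change, fitted by 4-parameter Hill equation.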
Potency is read from the fitted curve at half-maximal effect.

SMILES	Potency	activity change, negative = inhibition
CC[C@@]1(O)C(=O)OCc2c1cc1n(c2=O)Cc2c-1nc1ccccc1c2/C=N/OC(C)(C)C	14.4 µM (active)	–
c1ccc2c(c1)CCc1ccccc1N2	–	-11.9%
NCC(=O)O	inactive	–
CCc1cc(S(=O)(=O)O)c2cc(C(C)C)cccc1-2	–	2.96%
O=C(O)/C=C(\CC(=O)O)C(=O)O	–	-0.852%
O=C1NCCN1CCN1CCC(c2cn(-c3ccc(F)cc3)c3ccc(Cl)cc23)CC1	–	-13%
CSCC[C@H](NC(=O)[C@H](Cc1c[nH]c2ccccc12)NC(=O)CCNC(=O)OC(C)(C)C)C(=O)N[C@@H](CC(=O)O)C(=O)N[C@@H](Cc1ccccc1)C(N)=O	–	1.66%
CC(=O)c1ccc(O)c(C(N)=O)c1	–	-1.53%
C/C(=C1\CCOC(=O)S1)N(C=O)Cc1cnc(C)nc1N	–	2.39%
O=C(CCCl)NCCc1ccccc1	–	0.177%
CC(CCc1ccc2c(c1)OCO2)NN (configuration not stated)	–	-0.245%
NC(=O)COCCN1CCN(C(c2ccccc2)c2ccc(Cl)cc2)CC1 (configuration not stated)	–	-0.415%
Cc1cc(=O)oc2cc(O[C@@H]3SC[C@@H](O)[C@H](O)[C@H]3O)ccc12	–	-13.8%
CC(=O)OCC(=O)[C@@]1(O)CCC2C3CCC4=CC(=O)CC[C@]4(C)C3[C@@H](O)C[C@@]21C (some centres not stated)	–	-0.0452%
O=C(OCC1(COC(=O)c2cccnc2)CCCC(COC(=O)c2cccnc2)(COC(=O)c2cccnc2)C1O)c1cccnc1	–	-4.34%
COc1ccc(-n2nc(CCC(=O)N(C)O)cc2-c2ccc(Cl)cc2)cc1	–	-1.87%
COc1ccc([C@@H]2Sc3ccccc3NC(=O)[C@@H]2O)cc1	–	1.23%
